# Reference: PubChem BioAssay AID1239 (SRMLSC, 2008)
# About 3,100 (1.6%) of roughly 190,000 compounds were called active. This is one part of a sample in which actives are shown more often than they occur. No stated cut-off is given here; in the data, active means fold change above about 3.3; inconclusive means no clear call, values can overlap the other calls; inactive means below that.
# Assay: activators of NF-kB expression in neurons, primary screen, cell-based, HTS (AID 1239)
# Conditions: human neuronal cells, NF-kB reporter expression; at 12.5 µM; active compounds read high
row,Structure (SMILES),fold change
1,COc1ccc(C2COC(=O)C2=N)c(NC(=O)c2ccccc2)c1 (stereo not drawn),1.02 (inactive)
2,COc1ccccc1CNC(=O)c1ccc(SC)cc1OC,1.42 (inactive)
3,CS(=O)(=O)c1sc2nc(-c3ccccc3)cc(-c3ccccc3)c2c1N,1.16 (inactive)
4,Nc1nc(NCCCN2CCOCC2)nc(Nc2ccccc2)c1[N+](=O)[O-],0.82 (inactive)
5,COc1ccc(/C=C/CN2CCCC(C(=O)c3cc(F)ccc3F)C2)cc1 (stereo not drawn),1.06 (inactive)
6,O=C(Nc1ccc2c(c1)CCC2)c1ccc(Br)s1,11.1 (active)
7,COc1ccc(NC(=S)N2N=CCC2c2ccccc2)cc1 (stereo not drawn),3.93 (active)
8,Cc1ccnc(NC(=O)c2ccc(Cl)c([N+](=O)[O-])c2)c1,2.09 (inactive)
9,O=C(O)/C=C/c1cn(Cc2ccccc2)nc1-c1cccs1,1.06 (inactive)
10,CCOC(=O)c1[nH]ncc1CN1CCCC(C(=O)c2ccc(OC)cc2C)C1 (stereo not drawn),1.04 (inactive)
11,Cc1nc(-c2ccccc2)sc1C(=O)/C=C/N(C)C,1.77 (inactive)
12,O=c1[nH]c(CN2CCOCC2)nc2cc(Cl)ccc12,1.04 (inactive)
13,CN(C)CCOCCOc1ccc(Cl)c2ccccc12,0.97 (inactive)
14,COc1ccc(C(=S)Nc2ccccc2)cc1,1.98 (inactive)
15,NC(=O)Cc1ccc2sc(-c3ccccc3)nc2c1,6.92 (active)
16,CC1CCN(S(=O)(=O)c2ccc3ncn(CC(=O)N(C)C4CCCCC4)c(=O)c3c2)CC1,0.79 (inactive)
17,CC1(C)CN(c2ccc(-c3ccnc4ncnn34)cc2)C1=O,1.23 (inactive)
18,COc1ccc(Nc2nc(-c3ccccc3)cs2)cc1,12.5 (active)
19,Cc1cc(NS(=O)(=O)c2ccc(NC(=O)c3cccc(OC(F)F)c3)cc2)nc(C)n1,1.45 (inactive)
20,CCc1cccc(NC(=O)CCNS(=O)(=O)c2cccc3nonc23)c1,1.16 (inactive)
21,CC(C)C(=O)Nc1cccc(C(=O)Nc2ccc3c(c2)OCO3)c1,4.07 (active)
22,CCC(=O)NC(=Nc1nc2ccccc2s1)NC(=O)CC,6.73 (active)
23,COc1cccc(/C(C)=N/Nc2ncc(Cl)cc2Cl)c1,1.88 (inactive)
24,CCOc1nc(-c2ccc(OC)cc2)ccc1-c1noc(-c2cc(OC)c(OC)c(OC)c2)n1,1.01 (inactive)
25,COc1cc(/C=N\Nc2ccc([N+](=O)[O-])cn2)ccc1OCC(=O)O,1.24 (inactive)
26,O=C(CSc1nnc2ccccn12)c1ccccc1,1.88 (inactive)

row,Structure (SMILES),fold change
1,COC(=O)Cc1ccc(Oc2ncc(C(F)(F)F)cc2Cl)cc1,1.13 (inactive)
2,O=C(CN1CCC(O)(c2ccccc2)CC1)Nc1ccc2c(c1)OCCO2,0.97 (inactive)
3,O=C(/C=C/c1ccc(Cl)cc1)Nc1ccc(S(=O)(=O)Nc2ncccn2)cc1,0.93 (inactive)
4,COc1ccc(-n2c(C)cc(C(=O)CSc3nnc(-c4cccs4)o3)c2C)cc1,0.93 (inactive)
5,O=C(O)c1ccc(N/N=C/c2cn(-c3ccccc3)nc2-c2cccs2)cc1,6.86 (active)
6,O=C(O)CCCCc1nc2ccccc2s1,1.24 (inactive)
7,COc1ccc(N2CCN(c3ccc([N+](=O)[O-])cc3Cl)CC2)cc1,0.93 (inactive)
8,CC(=O)Nc1ccc(/C=N/NC(=O)c2cccs2)cc1,3.48 (active)
9,Nc1ccc(-c2nnc(-c3ccc(-c4ccccc4)cc3)o2)cc1,1.31 (inactive)
10,COc1ccc(-c2cn3cccnc3n2)cc1,2.19 (inactive)
11,c1ccc(C2=Nc3cccc4cccc(c34)N2)cc1,1.21 (inactive)
12,S=C(Nc1cccc(Cl)c1)Nc1ccc2cn[nH]c2c1,1.36 (inactive)
13,CC(C)(C)NC(=O)CN(C(=O)c1ccc(Cl)nc1)c1cccc2ccccc12,0.94 (inactive)
14,O=C(Cc1ccccc1)NC(=S)Nc1ccc(N2CCCCC2)cc1,1.04 (inactive)
15,CCn1nc(C)c(CN2CCN(Cc3ccc(OC)c(C)c3C)C(CCO)C2)c1C (stereo not drawn),1.19 (inactive)
16,NS(=O)(=O)c1cccc(NC(=O)COC(=O)/C=C/c2ccco2)c1,1.19 (inactive)
17,O=C(Nc1ccc(Br)cn1)c1ccc([N+](=O)[O-])o1,4.41 (active)
18,O=C(Cc1c[nH]c2ccccc12)OCCOC(=O)Cc1c[nH]c2ccccc12,1.43 (inactive)
19,O=C(Nc1ccccc1)c1ccc2c(c1)OCO2,3.31 (active)
20,N#C/C=C\Oc1ccc(Cl)cc1N,3.39 (active)
21,COc1cc(OC)cc(C(=O)OCC(=O)Nc2ccc(F)cc2F)c1,1.18 (inactive)
22,CCOc1ncccc1C(=O)OCc1cn2cc(Cl)ccc2n1,1.18 (inactive)
23,CCc1ccc(NC(=O)Cn2nc(C)c([N+](=O)[O-])c2C)cc1,1.28 (inactive)
24,COc1ccccc1-c1cc(C(=O)N2CCCCC2)no1,6.86 (active)
25,NC(=O)COC(=O)/C=C/c1ccc2ccccc2n1,0.97 (inactive)
26,CSc1ccc(/C=N/NC(=O)c2cccc(Cl)c2)cc1,3.71 (active)

row,Structure (SMILES),fold change
1,O=C(Nc1ccn(Cc2ccccc2)n1)c1cccc(F)c1,6.25 (active)
2,O=C(NC(=S)Nc1ccc(NC(=O)c2cccs2)cc1)c1ccc([N+](=O)[O-])cc1,1.11 (inactive)
3,O=c1c2c(nc3n1CCCCC3)sc1c(O)cccc12,4.86 (active)
4,CN1CCNC(=O)C1CC(=O)N1CC=C(c2ccc(F)cc2)CC1 (stereo not drawn),1.04 (inactive)
5,Cc1nnc(SC(C(=O)Nc2cc(Cl)cc(Cl)c2)c2ccccc2)[nH]c1=O (stereo not drawn),1.02 (inactive)
6,CC(NC(=O)COC(=O)c1ccc(Cl)cc1O)c1ccc(F)cc1 (stereo not drawn),1.15 (inactive)
7,NS(=O)(=O)c1ccc(NC(=O)COC(=O)c2ccc(Cl)nc2)cc1,0.87 (inactive)
8,O=C(O)CSCC(=O)Nc1ccc(C(F)(F)F)cc1,1.18 (inactive)
9,COc1ccc(C(=O)NC2CCN(C(=S)Nc3ccccc3)CC2)cc1,1.12 (inactive)
10,CC(=O)c1ccccc1NC(=O)CC1(CC(=O)O)CCCCC1,1.2 (inactive)
11,CCN=c1sc(C(=O)Nc2ccccc2)c(C)n1CC,1.3 (inactive)
12,COc1ccc2nc(Nc3nc(-c4cc5ccccc5oc4=O)cs3)sc2c1,1.2 (inactive)
13,CC(=O)c1sc(NC(=O)c2cccc3ccccc23)nc1C,0.7 (inactive)
14,Cc1cc(Br)ccc1NC(=O)C1CCCO1 (stereo not drawn),1.18 (inactive)
15,COCCCNC(=S)NCCNc1nc2cc(C)c(C)cc2cc1C#N,0.77 (inactive)
16,CC(=O)NC1C(Oc2ccc(C=O)cc2)OC(COC(C)=O)C(OC(C)=O)C1OC(C)=O (stereo not drawn),1.36 (inactive)
17,CC(C)C1Nc2c(C(=O)O)cccc2C(Nc2ccccc2C(=O)O)C1(C)C (stereo not drawn),1.41 (inactive)
18,Cc1cc(C)n(CCNCc2c(C(=O)N3C[C@@H](C)O[C@@H](C)C3)nc3ccc(Cl)cn23)n1,0.98 (inactive)
19,Cc1c(Br)ccc(NC(=O)COc2ccccc2C(N)=O)c1C,1.08 (inactive)
20,Cc1ccc(-c2nnc(-c3ccc(NC(=O)c4cccs4)cc3)o2)cc1,1.45 (inactive)
21,COc1cc(SC)ccc1C(=O)NCCOc1ccccc1Cl,5.99 (active)
22,O=C(Cc1nn[nH]n1)NCCC1=CCCCC1,1.18 (inactive)
23,CCCOc1ccccc1C1CC(=O)Nc2cc3c(cc21)OCO3 (stereo not drawn),3.71 (active)
24,COc1ccc(C2=NOC3(CC(=O)N(c4ccc(C)cc4)C3=O)C2)cc1 (stereo not drawn),0.77 (inactive)
25,COc1ccc(C(=O)NCC(=O)N/N=C/c2ccc([N+](=O)[O-])s2)cc1OC,0.62 (inactive)
26,Cc1csc(NC(=S)Nc2cccc(Cl)c2)n1,3.32 (active)

row,Structure (SMILES),fold change
1,O=C(CN1C(=O)/C(=C/c2ccccc2F)Sc2ccccc21)NCc1cccnc1,0.69 (inactive)
2,Cc1nn(-c2ccccc2)c2c1C(c1cccc([N+](=O)[O-])c1)N(c1ccccc1)C(=O)N2 (stereo not drawn),1.17 (inactive)
3,CCn1nnnc1SCC(=O)c1ccc(C)cc1C,3.65 (active)
4,O=C(O)c1ccccc1-c1ccccc1C(=O)NCc1cccnc1,1.16 (inactive)
5,CN1CCN(c2ccc(NC(=O)c3ccc4c(c3)OCCO4)cc2Cl)CC1,3.36 (active)
6,O=C(/C=C/c1ccccc1)c1ccoc1,0.94 (inactive)
7,O=C(/C=C/c1ccc2c(c1)OCO2)NCc1cn2cc(Cl)ccc2n1,1.09 (inactive)
8,CC(C(=O)O)n1cnc2sc3c(c2c1=O)CCCC3 (stereo not drawn),1.12 (inactive)
9,O=C(c1ccc2ccccc2n1)N1CCN(c2ccccc2Cl)CC1,2.01 (inactive)
10,O=C(N/N=C/c1ccc2c(c1)OCO2)C(=O)N1CCCC1,1.4 (inactive)
11,CC(C)C(=O)OCC(=O)Nc1ccc2c(c1)CCC2,1.06 (inactive)
12,COc1ccc2nc(Nc3nc(-c4ccncc4)cs3)sc2c1,1.6 (inactive)
13,CC(=O)Nc1ccc(NC(=O)C(C)n2c3ccccc3c3nc(=O)cc(C)n32)cc1 (stereo not drawn),1.25 (inactive)
14,COc1c(Cl)cc(C(=O)Nc2ccc(Cl)cn2)cc1Cl,1.49 (inactive)
15,C/C(=N\Nc1ncc(Cl)cc1Cl)c1ccc(S(=O)(=O)NCc2ccco2)cc1,1.29 (inactive)
16,COc1ccc(NC(=O)CSc2nc(C)cs2)cc1,1.38 (inactive)
17,O=C(Nc1ccn(Cc2ccc(F)cc2)n1)c1ccncc1,1.08 (inactive)
18,CC(=O)Cc1nsc(NC(=O)c2csc3c2CCCC3)n1,1.73 (inactive)
19,COc1ccc(CN2CN(C3CCCC3)CSC2=S)cc1,1.11 (inactive)
20,COc1cccc2sc(NNC(=O)c3nc4ccccc4s3)nc12,1.13 (inactive)
21,c1ccc2c(NC3C4CC5CC(C4)CC3C5)nc(N3CCOCC3)nc2c1 (stereo not drawn),0.99 (inactive)
22,CCCC1(C(=O)OC)NC(c2ccco2)C2C(=O)N(C)C(=O)C21 (stereo not drawn),1 (inactive)
23,O=C(CN(c1cccc(Cl)c1)S(=O)(=O)c1ccccc1)NN=C1CCCC1,1.17 (inactive)
24,O=C(Nc1ccc(Br)c2cccnc12)c1ccc(Cn2cc([N+](=O)[O-])cn2)o1,1.07 (inactive)
25,CCn1c(=S)[nH]c2sc3c(c2c1=O)CCCCC3,1.2 (inactive)
